# POLI inh = qHTS for Inhibitors of Polymerase Iota. 390,000 compounds, 1% hits. Pol iota fluorescent replication assay, 10 min. AID 588590, 2011. Potency, µM (series often up to 115 µM), for the others: top-dose activity, negative = inhibition, most hits filed as inhibitors. DNA polymerase iota (Homo sapiens), Q9UNA4; note: potency is the fitted concentration of half-maximal effect
#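 Pol iota at 10 nM preincubated 15 min with compounds at room temperature; reaction started with fluorescent substrate, 50 nM final. Fluorescence read kinetically at 0 and 10 min; buffer-only wells as negative control.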
# WRN inhibitor = qHTS for Inhibitors of WRN Helicase | Bifunctional 3'-5' exonuclease/ATP-dependent helicase WRN (Homo sapiens), Q14191 | WRN helicase unwinding, fluorescent forked duplex, kinetic | Potency, µM (top dose mostly 114 µM), inactives show at the highest dose activity change, negative = inhibition, most hits filed as inhibitors | 360,000 compounds, 0.46% hits | AID 651768, 2012; note: potency is the fitted concentration of half-maximal effect; % is set by controls: 0 for no effect and ±100 for the full control effect; nearly all actives have a fitted effect of over 55% in size
#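 WRN at 20 nM final preincubated with compound 15 min at room temperature; reaction started with 100 nM fluorophore/quencher forked duplex oligonucleotide and 2 mM ATP final. Unwinding followed kinetically by red fluorescence (ex 525, em 598 nm).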
# Pol kappa inh-1 = qHTS for Inhibitors of Polymerase Kappa; 400,000 compounds, 0.53% hits; purified Pol kappa, fluorescent DNA synthesis assay, 10 min; Potency, µM (series often up to 107 µM), for inactives: top-dose activity, negative = inhibition, actives largely listed as inhibitors; note: potency is the fitted concentration of half-maximal effect; % is set by controls: 0 for no effect and ±100 for the full control effect
# Target sequence (Q9UBT6 whole entry, looked up): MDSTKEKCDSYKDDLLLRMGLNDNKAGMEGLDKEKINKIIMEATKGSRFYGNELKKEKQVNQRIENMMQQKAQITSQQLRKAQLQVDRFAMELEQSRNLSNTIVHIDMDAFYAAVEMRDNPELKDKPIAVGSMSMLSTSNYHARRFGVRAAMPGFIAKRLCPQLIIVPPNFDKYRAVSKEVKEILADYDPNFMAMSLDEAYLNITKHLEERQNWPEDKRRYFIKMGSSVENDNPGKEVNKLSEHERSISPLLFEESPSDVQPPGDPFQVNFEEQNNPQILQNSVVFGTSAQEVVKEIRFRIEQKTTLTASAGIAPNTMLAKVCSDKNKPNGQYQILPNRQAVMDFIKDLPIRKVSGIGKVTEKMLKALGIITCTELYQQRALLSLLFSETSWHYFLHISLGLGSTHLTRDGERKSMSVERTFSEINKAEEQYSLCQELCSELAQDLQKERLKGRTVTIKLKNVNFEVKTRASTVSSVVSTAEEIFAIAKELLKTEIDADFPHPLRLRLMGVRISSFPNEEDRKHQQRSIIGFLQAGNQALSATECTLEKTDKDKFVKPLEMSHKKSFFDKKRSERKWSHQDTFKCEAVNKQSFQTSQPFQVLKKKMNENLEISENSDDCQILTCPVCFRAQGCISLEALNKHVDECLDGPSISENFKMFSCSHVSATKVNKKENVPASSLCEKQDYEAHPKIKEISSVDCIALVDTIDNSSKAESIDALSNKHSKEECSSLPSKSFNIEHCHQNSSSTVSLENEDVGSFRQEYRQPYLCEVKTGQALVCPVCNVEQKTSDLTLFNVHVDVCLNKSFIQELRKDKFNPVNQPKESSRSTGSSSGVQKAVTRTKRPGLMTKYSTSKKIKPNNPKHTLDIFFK
#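 Inhibition of 10 nM Pol kappa is measured by a fluorescent read-out at 0 and 10 min following addition of 50 nM substrate (final), with a 15-min room-temperature compound preincubation.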
# Pol eta inh-1 = qHTS for Inhibitors of Polymerase Eta | recombinant Pol eta, fluorescent DNA replication assay | Potency, µM (titrated, usually from 114 µM), for the others: top-dose activity change, negative = inhibition, hits mostly inhibitors | 390,000 compounds, 1.2% hits | AID 588591, 2011; note: potency is the fitted concentration of half-maximal effect; % is set by controls: 0 for no effect and ±100 for the full control effect
#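 Fluorescent replication assay: 50 nM final substrate added after a 15 min room-temperature compound preincubation with 10 nM enzyme. Signal taken at 0 min and again at 10 min.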
# PI5P4Ka inh = qHTS for Inhibitors of phosphatidylinositol 5-phosphate 4-kinase (PI5P4K). PI5P4Kalpha enzyme, ADP-Glo luminescence, 60 min; hits give low values. max response, %. 330,000 compounds, 1.2% hits. AID 652105, 2013; active = max response of -50% or lower; inconclusive = between -30% and -50%; inactive = -30% or higher; note: value at the top dose of about 77 µM; % is set by controls: 0 for no effect and ±100 for the full control effect
#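 Reactions run in 0.038 M HEPES pH 7.4, 0.28 mM EGTA, 0.1% CHAPS and 5% DMSO, with PI5P4Kalpha, substrate, compound and 5 microM ATP final, one hour at room temperature. Readout is ADP-Glo luminescence.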
# Pol beta inh = qHTS Assay for Inhibitors of DNA Polymerase Beta. P06746. Pol beta primer extension/strand displacement, fluorescence kinetic. Potency, µM (highest dose often 114 µM), for the others: top-dose activity change, negative = inhibition, hits mostly inhibitors. 340,000 compounds, 1.3% hits. AID 485314, 2010; note: potency is the fitted concentration of half-maximal effect; % is set by controls: 0 for no effect and ±100 for the full control effect
#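 Reaction started by 50 nM substrate onto compound-treated Pol beta (10 nM, 15 min preincubation, room temperature); plates read at 0 min and 10 min. Normalized concentration-effect data fitted by four-parameter Hill equation.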
# Pol kappa inh-2 = qHTS for Inhibitors of Polymerase Kappa: Confirmatory Assay for Cherry-picked Compounds; shares compounds with Pol eta inh-1; purified Pol-kappa, fluorescent strand-displacement substrate; Potency, µM, hits mostly inhibitors; 920 compounds, 76% hits; AID 720501, 2013; note: potency is the fitted concentration of half-maximal effect
# Pol eta inh-2 = qHTS for Inhibitors of Polymerase Eta: Confirmatory Assay for Cherry-picked Compounds; shares compounds with Pol eta inh-1; 2,600 compounds, 64% hits; Pol eta primer extension, TAMRA/BHQ fluorescence, 10 min; AID 720502, 2013; Potency, µM, usual class: inhibitors; note: potency is the fitted concentration of half-maximal effect
# Starred values were filed as active, the others as inactive; ? = inconclusive; . = not tested or not shown; [ ] = remark or other dose. Only some compounds are listed: those with a hit (about 2.8% of all), similar ones and a draw of the others. Unless noted, calls come from the whole dose curve; as a rule, active = well fitted curve in the direction sought with a large enough effect; inconclusive = small, poorly fitted or top-dose-only effect, or another doubt; inactive = no such curve, though single readings can be large; an effect the other way counts as inactive or inconclusive.
SMILES,POLI inh,WRN inhibitor,Pol kappa inh-1,Pol eta inh-1,PI5P4Ka inh,Pol beta inh,Pol eta inh-2,others
Cc1ccc(Cn2ccnc2SCC(=O)Nc2nnc(C)s2)cc1,1%,.,0%[60.1 µM],-3%,.,19%,.,
O=C(/C=C/c1ccc(NC(=O)c2ccccc2-c2ccccc2C(=O)O)cc1)c1ccccc1,?,?,-25%,11µM*,-18,-25%,30*,
COc1ccc(NC(=O)Nc2cn(CC(C)C)c(=O)c3ccccc23)c(OC)c1,35%,.,-10%,-11%,.,27%,.,
O=C(O)C#CC(=O)O,14%,.,5%,.,.,.,.,
O=C(c1cccnc1)N1C2C=CC(C2)C1(C(F)(F)F)C(F)(F)F (stereo not drawn),?,?,-7%,14µM*,-9,40µM*,?,
COc1cc(NC(=O)c2ccc3c(SCC(=O)O)c4c(nc3c2)CCC4)cc(OC)c1OC,?,-17%[11.6 µM],?,18µM*,2,-4%,54*,
Nc1ccc2c(c1)C=C/C2=C\c1ccccc1,-9%,.,-21%,.,.,.,.,
CC1=NN(c2ccccc2)C(=O)C1N=Nc1cccc(O)c1 (stereo not drawn),-29%,-9%,3%,-15%,9,22%,.,
COc1ccccc1N1CCN(C(=O)CCNS(=O)(=O)c2cc(Br)cnc2N)CC1,6%,-12%,-25%,10%,1,8%,.,
CC(C)(C)c1ccc2c(c1)OC(C(=O)N/N=C\c1ccc(-c3cccc(C(=O)O)c3)o1)CO2 (stereo not drawn),?,-14%[11.6 µM],?,11µM*,-16,-37%,17*,
CNC(=O)COC(=O)c1ccc(Cl)c(S(N)(=O)=O)c1,51%,-2%,9%,-8%,-6,-19%,.,
CCNc1nc(NCC)n2c(SCC(=O)Nc3ccc(NC(C)=O)cc3)nnc2n1,?,0%[11.6 µM],?,40µM*,-1,.,?,
COc1ccc(C(=O)N/N=C/c2ccc(OC(=O)c3cccs3)cc2)cc1,-13%,1%,-3%,-7%,0,32%,.,
COc1cccc(OC)c1OC(=O)C1CC(=O)N(c2ccc3c(c2)OCCO3)C1 (stereo not drawn),25µM*,-7%[11.6 µM],?,28µM*,?,.,?,

# Screens: PubChem, National Center for Advancing Translational Sciences (NCATS)
